Shown are actives, neighbours in structure and some others; about 9% of the full set was active somewhere.
KinaseGlo FLuc: blocks Kinase-Glo luciferase, a counter-screen artifact; Kinase-Glo luciferase, ATP luminescence, 8 min; AID 1379; Q27757; Potency, µM (series often up to 38.3 µM), inactives show at the highest dose activity change, negative = inhibition, actives largely listed as inhibitors; hit rate 0.28% among 200,000; also: % is scaled to controls: 0 for no effect and ±100 for the full control effect; nearly all actives have a fitted effect of over 60% in size
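Recombinant Kinase-Glo luciferase, 10 uM ATP (linear range), luciferin; imidazole pH 7.2 / KCl / MgCl2 / Tween / BSA buffer; 8 min RT; luminescence.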
HTT cytoprotect: cytoprotection in Huntington HTT-Q103 PC12 cell model; PC12 HTT-Q103 induced, cytoprotection, ATP luminescence, 40 h; Potency, µM (highest dose often 56.4 µM), inactives show cytoprotection (ATP increase), hits mostly activators; hit rate 0.14% among 230,000; AID 1471; also: % of control where 0% means no effect; nearly all actives have a fitted effect of over 45% in size
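ATP quantification (ATPlite) reports survival of PC12 cells in which tebufenozide, 100 nM final, switches on Htt exon 1 with 103 glutamines linked to GFP; compounds are titrated.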
HPGD block: inhibitors of human 15-hydroxyprostaglandin dehydrogenase (HPGD) | Potency, µM, without a hit: top-dose activity change, negative = inhibition, hits mostly inhibitors | hit rate 4.3% among 150,000 | purified HPGD, NADH fluorescence kinetic, PGE2 substrate; active = well fitted inhibition curve with a large enough effect, not every such curve was filed as active; inconclusive = small, poorly fitted or top-dose-only effect, or another doubt; inactive = no such curve, though single readings can be large or run the other way; also: % is scaled to controls: 0 for no effect and ±100 for the full control effect
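20 nM HPGD preincubated 15 min at room temperature with compound in 50 mM Tris-HCl pH 8, 0.01% Tween 20. Started with 1 mM NAD+ and 30 uM prostaglandin E2; NADH fluorescence (360/450 nm) read 5 times over 30-s intervals, last minus first.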
HttQ103 aggreg: inhibitors of mutant huntingtin aggregate formation in PC12 cells; Potency, µM (highest dose often 46.1 µM), inactives show top-dose activity change, negative = inhibition, most hits filed as inhibitors; hit rate 1.1% among 220,000; PC12 HttQ103-GFP aggregates, Acumen cytometry, 40 h; also: % is scaled to controls: 0 for no effect and ±100 for the full control effect; nearly all actives have a fitted effect of over 60% in size
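PC12/HTTQ103-GFP, ecdysone-inducible; teb 100 nM; cpd qHTS titration; GFP aggregates read on laser cytometer, Ex 488/Em 500-530 nm.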
ALDH1A1 inh: ALDH1A1 (human) enzyme inhibition | P00352 | Purified ALDH1A1, NADH fluorescence, propionaldehyde substrate | Potency, µM (highest dose often 75.3 µM), without a hit: top-dose activity, negative = inhibition, most hits filed as inhibitors | hit rate 7.3% among 220,000 | AID 1030; active = well fitted inhibition curve with a large enough effect, not every such curve was filed as active; inconclusive = small, poorly fitted or top-dose-only effect, or another doubt; inactive = no such curve, though single readings can be large or run the other way;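 also: plate controls were no enzyme wells and a reference inhibitor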
Target sequence (P00352 whole entry, looked up): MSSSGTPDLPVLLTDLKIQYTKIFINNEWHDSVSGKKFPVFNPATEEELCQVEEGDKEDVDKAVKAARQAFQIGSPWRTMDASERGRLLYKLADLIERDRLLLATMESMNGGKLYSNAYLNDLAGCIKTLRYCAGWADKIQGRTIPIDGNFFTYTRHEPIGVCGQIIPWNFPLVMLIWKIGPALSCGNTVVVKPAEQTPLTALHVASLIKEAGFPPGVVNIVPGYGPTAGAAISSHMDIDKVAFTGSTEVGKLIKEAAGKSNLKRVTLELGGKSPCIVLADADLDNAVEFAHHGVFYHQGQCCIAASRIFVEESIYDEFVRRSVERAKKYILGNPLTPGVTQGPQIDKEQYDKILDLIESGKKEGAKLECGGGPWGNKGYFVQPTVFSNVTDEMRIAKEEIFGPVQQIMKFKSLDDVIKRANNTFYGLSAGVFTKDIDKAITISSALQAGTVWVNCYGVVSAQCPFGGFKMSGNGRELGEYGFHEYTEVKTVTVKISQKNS
Lamin A splicing: LMNA splicing modulation | HeLa LMNA splicing GFP/RFP minigene ratio, 48 h | Potency, µM (series often up to 46.1 µM), inactives show top-dose ratio change, negative = inhibition, most hits filed as inhibitors | hit rate 0.01% among 200,000; active = well fitted inhibition curve with a large enough effect in the signal ratio, with a control signal flat, not every such curve was filed as active; inconclusive = small, poorly fitted or top-dose-only effect, or effect the other way, or a change in a side signal; the % refers to the signal ratio; also: % is scaled to controls: 0 for no effect and ±100 for the full control effect
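S3 HeLa stable clones carrying a lamin A-EGFP splicing minigene plus DsRed2 were seeded at 600 cells/well in Opti-MEM with 2% FBS, pin-dosed and incubated 48 h at 37°C. Acumen cytometry (488 nm) gave the GFP/RFP total-intensity ratio.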
The depositor's hits bear a star; [ ] = remark or other dose. Unless noted, calls follow the shape of the dose curve; as a rule, active = well fitted curve in the direction sought with a large enough effect; inconclusive = small, poorly fitted or top-dose-only effect, or another doubt; inactive = no such curve, though single readings can be large; an effect the other way counts as inactive or inconclusive. Potency is read from the fitted curve at half-maximal effect.

`COc1cccc(Cn2c(=O)c(-c3cccc(F)c3)nc3cncnc32)c1` gave KinaseGlo FLuc -3%, HTT cytoprotect -54%, HPGD block 20µM* and ALDH1A1 inh -7%.
COc1ccc(Cl)cc1NC(=O)CSc1nc(N2CCCCC2)nc(N2CCCCC2)n1 was read as KinaseGlo FLuc -1%, HTT cytoprotect -11%[0.074 µM], HPGD block -3%, HttQ103 aggreg -2%, ALDH1A1 inh 9% and Lamin A splicing -1%.
CC(=O)N1N=C(c2ccc(C)o2)CC1c1cccc(F)c1 (configuration not stated) was read as KinaseGlo FLuc 1%, HTT cytoprotect 30%[10 µM], HttQ103 aggreg 21%[9.22 µM], ALDH1A1 inh 14µM* and Lamin A splicing -6%[46 µM].
Screening O=C(c1ccc(CS(=O)(=O)c2ccc(Br)cc2)o1)N1CCCC1 returned KinaseGlo FLuc -1%, HTT cytoprotect -22%, HPGD block -11%, HttQ103 aggreg 3%, ALDH1A1 inh inconclusive and Lamin A splicing -5%.
Screening O=C1C(=O)N(Cc2cccc([N+](=O)[O-])c2)c2ccccc21 returned KinaseGlo FLuc 0%, HTT cytoprotect -84%[10 µM], HPGD block inconclusive, HttQ103 aggreg inconclusive, ALDH1A1 inh 0.05µM* and Lamin A splicing 4%.
For O=C(O)c1ccc(N=NNc2cccc([N+](=O)[O-])c2)cc1 the results were KinaseGlo FLuc -11%, HTT cytoprotect -44%, HttQ103 aggreg 5%, ALDH1A1 inh 1% and Lamin A splicing -2%[46 µM].
For CCN(CC)CC(=O)n1c2c(c3ccccc31)CCCC2 the results were KinaseGlo FLuc 2%, HTT cytoprotect -3%, HPGD block -10%, HttQ103 aggreg -8%, ALDH1A1 inh 32µM* and Lamin A splicing 9%.
`Clc1ccccc1CSc1nnc(-c2cccnc2)n1Cc1ccco1` gave KinaseGlo FLuc -1%, HTT cytoprotect -7%[0.074 µM], HPGD block 28µM*, HttQ103 aggreg 14%, ALDH1A1 inh 7.9µM* and Lamin A splicing inconclusive.
Screening CN(C)c1ccc(C(=S)N2CCOCC2)cc1 returned KinaseGlo FLuc -2%, HTT cytoprotect -3%, HPGD block -16%, HttQ103 aggreg 3%, ALDH1A1 inh inconclusive and Lamin A splicing 8%.
O=C1CC(C(=O)Nc2ccc(F)cc2)S/C(=N\N=C\c2ccco2)N1 (configuration not stated) was read as KinaseGlo FLuc 2%, HTT cytoprotect 43%[10 µM], HPGD block -27%, HttQ103 aggreg 0%, ALDH1A1 inh 7% and Lamin A splicing -2%.
Cc1ccccc1C(=O)NNC(=S)NC(=O)c1ccccc1 was read as KinaseGlo FLuc 2%, HPGD block -22%, HttQ103 aggreg -23%, ALDH1A1 inh 14µM* and Lamin A splicing inconclusive.
For C#CCOc1ccc(Cl)cc1/C=N/O the results were KinaseGlo FLuc -3%, HTT cytoprotect 1%, HPGD block inconclusive, HttQ103 aggreg -3%[9.22 µM], ALDH1A1 inh 7% and Lamin A splicing 14%.
Screening Cc1ccc(C(=O)NCc2nnc(SCC(=O)Nc3sc4c(c3C#N)CCCC4)n2C)cc1 returned KinaseGlo FLuc 3%, HTT cytoprotect 4%, HPGD block -33%, HttQ103 aggreg 20%, ALDH1A1 inh 14µM* and Lamin A splicing 9%.
For CCOC(=O)C1=C(O)/C(=C\c2cccs2)N=C1C the results were KinaseGlo FLuc -2%, HTT cytoprotect -30%[10 µM], HPGD block -9%, HttQ103 aggreg -26%, ALDH1A1 inh -3% and Lamin A splicing -2%.
For Cc1ccc(O)c(-c2cc(-c3cccc(Br)c3)n[nH]2)c1 the results were KinaseGlo FLuc -2%, HTT cytoprotect -1%[10 µM], HttQ103 aggreg 2%[9.22 µM] and ALDH1A1 inh -4%.
